# Rows were chosen to be rich in hits. Some 19% of all compounds tested hit in one or more screens of this group.
# TGFb SMAD3 inh: TGF-b pathway inhibition; AID 588855; 410,000 tested, 1.2% active; HepG2 CAGA-GFP TGF-b/SMAD3 reporter, GFP fluorescence, 18 h; TGF-beta stimulated, 500 pg/mL final; Potency, µM (highest dose often 46.1 µM), without a hit: top-dose activity, negative = inhibition, hits mostly inhibitors; further: potency means the concentration at half of the fitted maximal effect; on the % scale 0 is the no-effect control and ±100 the full control effect; nearly all actives have a fitted effect of over 65% in size
#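 HEPG2 CAGA-GFP, 1000 cells/well; 2 h settle, 37 C; cpd via pin tool; TGF-b 500 pg/mL final; 18 h, 37 C; GFP imaging ex488/em500-530; %Activity normalised to -TGF-b and +DMSO controls; CRC fit, curve class.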
# TDP1 cell CPT: growth inhibition of DT40 Tdp1-/-;hTDP1 cells with camptothecin (screen for TDP1 inhibitors); chicken DT40 Tdp1-/-;hTDP1 cells + 20 nM CPT, ATP luminescence, 48 h; Potency, µM (top dose mostly 46.2 µM), for the others: at the highest dose activity change, negative = growth inhibition, most hits filed as inhibitors; 420,000 tested, 12% active; AID 686979; further: potency means the concentration at half of the fitted maximal effect; on the % scale 0 is the no-effect control and ±100 the full control effect; nearly all actives have a fitted effect of over 55% in size
#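 Cell growth measured by CellTiter-Glo luminescence after a minimum 48 h, 37 C compound exposure with 20 nM CPT in Tdp1-knockout DT40 cells stably expressing hTDP1, seeded 400/well; qHTS titration format.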
# IL1B secr inh: blocks inflammasome-driven IL-1 beta release; 360,000 tested, 4.7% active; AID 743279; activity change, % at 57.5 µM; THP-1 LPS/ATP IL-1B secretion, AlphaLISA, 16 h; active compounds read low; in the data active means activity change below about -50%; inconclusive means mostly about -30% to -49%; further: on the % scale 0 is the no-effect control and ±100 the full control effect
#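 Secreted IL-1B measured by AlphaLISA bead assay after 16 h compound exposure of THP-1 cells; compounds (final up to 57.5 uM) added 1 h before LPS (250 ng/mL) and ATP (1.25 mM) stimulation; lower signal means less secretion.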
# HepG2 viability: counter-screen for TGF-b inhibitors: cytotoxicity in HepG2 cells. HepG2 CAGA-GFP viability, ATP luminescence, 18 h. Potency, µM (highest dose often 46.1 µM), for inactives: at the highest dose activity change, negative = cytotoxicity, most hits filed as cytotoxic. 410,000 tested, 0.76% active. AID 588856; further: potency means the concentration at half of the fitted maximal effect
#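 HepG2 CAGA-GFP cells (1000/well, DMEM with 1% FBS) received compound, then TGF-beta at 500 pg/mL final, and were incubated 18 hours at 37 degrees C. Viability was read by CellTiter-Glo luminescence. Media-only wells were set as complete cell-killing and DMSO as no toxicity.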
# TDP1 block: blocks human tyrosyl-DNA phosphodiesterase 1; Potency, µM (titrated, usually from 130 µM), for inactives: top-dose activity change, negative = inhibition, actives largely listed as inhibitors; Q9NUW8; recombinant TDP1, AlphaScreen DNA substrate cleavage; 350,000 tested, 0.28% active; AID 485290; further: potency means the concentration at half of the fitted maximal effect; on the % scale 0 is the no-effect control and ±100 the full control effect; nearly all actives have a fitted effect of over 40% in size
# Target sequence (Q9NUW8 whole entry, looked up): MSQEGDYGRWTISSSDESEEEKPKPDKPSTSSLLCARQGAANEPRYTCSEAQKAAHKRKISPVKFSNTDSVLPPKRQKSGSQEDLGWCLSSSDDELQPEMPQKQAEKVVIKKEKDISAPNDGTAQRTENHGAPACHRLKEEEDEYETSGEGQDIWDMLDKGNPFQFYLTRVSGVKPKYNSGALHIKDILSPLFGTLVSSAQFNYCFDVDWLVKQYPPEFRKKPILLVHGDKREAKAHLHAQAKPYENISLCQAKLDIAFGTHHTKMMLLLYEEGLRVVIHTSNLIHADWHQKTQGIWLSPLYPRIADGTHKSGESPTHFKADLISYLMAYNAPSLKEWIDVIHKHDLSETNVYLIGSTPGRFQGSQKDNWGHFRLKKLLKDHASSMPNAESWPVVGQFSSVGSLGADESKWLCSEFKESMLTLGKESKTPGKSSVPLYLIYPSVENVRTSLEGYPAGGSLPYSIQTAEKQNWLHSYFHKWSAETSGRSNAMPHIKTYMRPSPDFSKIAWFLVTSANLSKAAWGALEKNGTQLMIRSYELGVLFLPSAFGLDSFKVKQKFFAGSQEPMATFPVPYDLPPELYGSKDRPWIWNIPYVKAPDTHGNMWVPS
#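 Compounds were preincubated with Tdp1 (1 nM final) for 15 min at room temperature before substrate (15 nM final) started a 5 min reaction; beads (10 ug/ml final) were then added for 10 min before AlphaScreen detection.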
# TDP1 cell noCPT: qHTS for Inhibitors of human tyrosyl-DNA phosphodiesterase 1 (TDP1): qHTS in cells in absence of CPT; DT40 Tdp1-/- hTDP1 cells, no CPT, ATP luminescence, 48 h; Potency, µM (series often up to 46.2 µM), inactives show at the top dose activity change, negative = growth inhibition, usual class: inhibitors; 420,000 tested, 15% active; further: potency means the concentration at half of the fitted maximal effect; on the % scale 0 is the no-effect control and ±100 the full control effect; nearly all actives have a fitted effect of over 55% in size
#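 Luminescent ATP content (CellTiter-Glo) served as the growth readout. Knockout chicken DT40 cells expressing human TDP1 were exposed to compounds without camptothecin for a minimum 48 hr at 37 °C.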
# The depositor's hits bear a star; ? = inconclusive; / = no result given; [ ] = dose if it differs, or a comment. Unless noted, the call rests on the fitted dose curve; in most records, active means well fitted curve in the direction sought with a large enough effect; inconclusive means small, poorly fitted or top-dose-only effect, or another doubt; inactive means no such curve, though single readings can be large; an effect the other way counts as inactive or inconclusive.
SMILES,TGFb SMAD3 inh,TDP1 cell CPT,IL1B secr inh,HepG2 viability,TDP1 block,TDP1 cell noCPT
COc1ccc(-c2cc(NC(C)=O)c3ncc(-c4ccccc4)n3c2)c(OC)c1,?,?,-26,3%,/,-83%
CCN(CC)C(=S)SCC(=O)Nc1cccc(C(F)(F)F)c1,-8%,-11%,-4,4%,/,?
O=C(N/N=C\c1ccc(Cl)cc1)C1=NOC2COC3(CCN(c4ccc([N+](=O)[O-])cc4)CC3)OCC12 (centres undefined),-16%,10µM*,0,-7%,-3%,6.5µM*
O=C(C[n+]1ccccc1Br)c1ccc2c(c1)CCCC2,5%,?,/,0%,/,20µM*
COc1ccc(C2CC(=O)N(CC(=O)Nc3ccc(C)c(Cl)c3)c3ccccc3S2)cc1OC (centres undefined),-6%,/,/,-10%,0%,/
COc1ccc(-c2cc(=O)oc3cc(OCC(=O)NCCCn4ccnc4)ccc23)cc1,3%,21µM*,-5,-7%,/,?
COc1ccc(CCNc2ncnc3onc(C)c23)c(OC)c1,-4%,1.2µM*,/,-9%,3%,0.52µM*
CC(=O)Nc1ccc(NC(=O)C2(C)Cc3c(-c4ccc(NC(C)=O)cc4)ccnc3O2)cc1 (centres undefined),19%,1%,-18,9%,/,2%
CC(OC(=O)c1ccc(F)cc1)C(=O)Nc1nc(-c2cccc([N+](=O)[O-])c2)cs1 (centres undefined),16%,?,?,16%,2%,?
Cc1ccc(-c2nnc(NC(=O)Cc3ccc(F)cc3)o2)c(C)c1,0%,10µM*,-13,-1%,4%,12µM*
CCCN(C(=O)c1cc2c(s1)-c1c(C)cccc1OC2)c1ccc(OCC)cc1,8%,5.2µM*,/,-1%,-1%,5.2µM*
CC1(C)Cc2c(sc(NC(=O)COc3cccc4ccccc34)c2C#N)C(C)(C)N1,?,10µM*,-100*,-147%,1%,13µM*
Cc1ccc(C(=O)Nc2nnc(-c3ccco3)o2)cc1,0%,23µM*,-4,-21%,6%,23µM*
O=C1Nc2ccccc2SC1c1ccccc1 (centres undefined),17%,-5%,-15,-4%,/,-18%
O=C(Nc1ccccc1)c1ccc(=O)n(Cc2cccc(Cl)c2)c1,-15%,7%,-22,-54%,-5%,-11%
COC(=O)c1c(NC(=O)C2CCCCC2)sc2c1CCN(C(C)C)C2,9%,?,-30,8%,/,?
Brc1ccc(CSc2nnc(-c3ccccn3)n2Cc2ccco2)cc1,?,15µM*,0,-20%,1%,8.2µM*
O=c1[nH]c(/C(Cl)=C/c2c(F)cccc2Cl)nc2cc(Cl)ccc12,?,-14%,22,-62%,1%,?
Fc1ccccc1Nc1nc2ccccc2o1,-5%,-3%,-16,7.1µM*,/,?
COc1ccc(N=C2S/C(=C\c3cc(C)n(C)c3C)C(=O)N2CC(C)C)cc1,-28%,?,-2,-4%,14%,18µM*
O=C(CCN1C(=O)S/C(=C\c2ccccc2)C1=O)N1CCCCC1,1%,?,-4,-11%,/,?
COc1ccccc1OCCOc1ccc(/C=C2\C(=N)N3N=C(S(C)(=O)=O)SC3=NC2=O)cc1,-6%,?,-17,1%,/,23µM*
CCOc1ccccc1NC(=O)Cn1nc(N2CCN(c3ccccc3)CC2)ccc1=O,-30%,?,/,-4%,5%,18µM*
CCOc1ccc(N2CC(c3nc4ccccc4n3CCOc3ccccc3OC)CC2=O)cc1 (centres undefined),?,?,/,-12%,10%,23µM*
Cc1ccc(C(=O)c2cn(Cc3ccccc3)c3ccccc3c2=O)cc1,-16%,23µM*,/,-49%,7%,21µM*
SMILES,TGFb SMAD3 inh,TDP1 cell CPT,IL1B secr inh,HepG2 viability,TDP1 block,TDP1 cell noCPT
N#CC(=C(O)COC(=O)Cc1c[nH]c2ccccc12)c1nc2ccccc2[nH]1,12%,2%,40,-2%,/,?
Cc1ccc(NC(=O)c2sc3nc(C)nc(N4CCN(c5ccccn5)CC4)c3c2C)c(C)c1,-33%,-26%,-60*,-5%,4%,?
CC(C)Oc1ccc(CNC(=O)CCC(=O)N2CCSc3ccccc32)cc1,?,-7%,3,-26%,/,?
CC(NC(=O)CSc1nc2sc3c(c2c(=O)n1-c1ccccc1)CCCC3)c1ccccc1 (centres undefined),-7%,6.5µM*,36,-14%,-5%,?
O=C(NCc1ccc(F)cc1)c1ccc2c(O)c(S(=O)(=O)c3ccccc3)c(=O)[nH]c2c1,-24%,16%,/,3%,8%,1%
COc1cc(C(=O)N2CCN(S(=O)(=O)c3ccc(C)cc3C)CC2)ccc1OCC(=O)N1CCOCC1,-13%,-18%,1,2%,1%,0%
C=CCC(C)(Nc1ccccc1)C(=O)OCC (centres undefined),/,/,/,/,6%,/
CCSc1ncc(Cl)c(C(=O)N(Cc2ccccc2)Cc2ccco2)n1,/,?,/,-36%,2%,16µM*
CCCc1cc(=O)[nH]c2nnc(SCC(=O)Nc3cccc(NC(C)=O)c3)n12,-9%,?,0,2%,-4%,?
CCC(=O)Nc1ccc2c(c1)OC[C@@H](C)N(Cc1cccc(F)c1)C[C@@H](C)[C@@H](OC)CN(C)C2=O,/,?,4,/,/,23µM*
CCOC(=O)C(C(C)=O)C(c1ccc(OCCC(C)C)cc1)C(C(C)=O)C(=O)OCC (centres undefined),-37%,?,-3,-33%,-2%,16µM*
Cc1[nH]c(=O)[nH]c(=O)c1S(=O)(=O)N1CCN(c2ccccc2Cl)CC1,-1%,-9%,/,8%,1%,-1%
Cc1ccc(C)c(N2CCN(C(=O)Cn3c(=O)oc4cc(S(=O)(=O)N5CCCC5)ccc43)CC2)c1,4%,16µM*,30,18%,/,12µM*
